The supplement of paper PMC11732987, “Enantioselective OTUD7B fragment discovery through chemoproteomics screening and high-throughput optimisation” (Communications Chemistry, 2025)

What was measured:
Test in all cases: log2 ratio of Biotin-Ahx-Ub-VS probe labelling (fragment/DMSO); higher = less target engagement (more negative = stronger competition), active = hit call of the paper (q ≤ 0.05, log2 ratio ≤ -1)
Settings in all cases: compound concentration: 200 uM; treatment time: 3 h
[1] = molecular target: T1, ALG13 (UniProt Q9NP73)
T1 sequence (whole entry): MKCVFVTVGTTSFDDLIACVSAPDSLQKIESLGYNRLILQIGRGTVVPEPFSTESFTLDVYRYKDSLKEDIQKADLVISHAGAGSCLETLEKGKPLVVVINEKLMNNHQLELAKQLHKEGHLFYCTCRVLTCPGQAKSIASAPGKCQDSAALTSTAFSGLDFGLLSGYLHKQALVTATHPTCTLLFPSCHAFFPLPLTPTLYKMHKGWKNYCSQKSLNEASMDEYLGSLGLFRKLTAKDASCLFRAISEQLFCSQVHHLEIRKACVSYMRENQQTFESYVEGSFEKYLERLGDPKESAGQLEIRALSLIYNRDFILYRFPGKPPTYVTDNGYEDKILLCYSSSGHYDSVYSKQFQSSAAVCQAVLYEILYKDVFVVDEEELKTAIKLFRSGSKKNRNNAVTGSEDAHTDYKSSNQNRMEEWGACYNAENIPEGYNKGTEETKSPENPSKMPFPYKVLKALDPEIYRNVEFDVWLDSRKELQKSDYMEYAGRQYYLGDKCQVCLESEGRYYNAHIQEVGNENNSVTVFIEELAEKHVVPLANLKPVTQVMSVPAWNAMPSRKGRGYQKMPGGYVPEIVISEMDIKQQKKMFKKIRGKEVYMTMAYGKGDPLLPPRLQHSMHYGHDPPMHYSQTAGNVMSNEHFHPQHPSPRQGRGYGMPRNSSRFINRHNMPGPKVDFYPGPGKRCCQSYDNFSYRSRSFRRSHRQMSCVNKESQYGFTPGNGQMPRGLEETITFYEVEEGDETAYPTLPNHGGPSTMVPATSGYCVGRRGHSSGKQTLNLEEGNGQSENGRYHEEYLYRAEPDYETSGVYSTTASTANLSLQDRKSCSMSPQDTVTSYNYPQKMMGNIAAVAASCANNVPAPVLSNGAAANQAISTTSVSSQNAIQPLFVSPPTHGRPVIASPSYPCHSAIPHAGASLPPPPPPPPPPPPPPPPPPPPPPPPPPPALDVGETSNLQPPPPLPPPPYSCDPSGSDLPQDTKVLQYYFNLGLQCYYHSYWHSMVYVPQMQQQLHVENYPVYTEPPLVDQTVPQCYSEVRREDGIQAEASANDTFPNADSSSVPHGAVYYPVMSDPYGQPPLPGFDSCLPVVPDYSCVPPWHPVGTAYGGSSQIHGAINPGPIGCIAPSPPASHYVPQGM
Method in brief: (§1)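 Global-median-normalised Spectronaut label-free quantities were compared by unpaired t-test, and values are average log2 ratios of fragment over vehicle. Only proteins with ≥2 unique peptides were used. HEK293T lysate (495 µg per sample) was treated in triplicate with fragment at 200 µM or vehicle for 3 h and then with Biotin-Ahx-Ub-VS at 0.5 µM final for 1 h. Labelled DUBs were then NeutrAvidin-enriched, digested with LysC and trypsin, and run by diaPASEF LC-MS/MS.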

[2] = molecular target: ATXN3 (UniProt P54252)
Chain of ATXN3 (P54252 whole entry): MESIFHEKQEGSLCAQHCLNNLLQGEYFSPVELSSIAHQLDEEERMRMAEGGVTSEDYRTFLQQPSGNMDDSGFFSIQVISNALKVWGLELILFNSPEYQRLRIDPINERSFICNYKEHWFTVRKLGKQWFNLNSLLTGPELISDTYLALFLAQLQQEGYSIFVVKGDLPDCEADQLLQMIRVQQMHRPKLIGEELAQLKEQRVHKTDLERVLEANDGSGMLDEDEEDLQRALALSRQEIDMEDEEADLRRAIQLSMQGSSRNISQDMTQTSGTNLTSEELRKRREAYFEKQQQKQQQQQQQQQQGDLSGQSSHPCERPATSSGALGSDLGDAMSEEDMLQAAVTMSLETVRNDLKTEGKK
Method in brief: as §1

[3] = molecular target: T2, BAP1 (UniProt Q92560)
T2 sequence (whole entry): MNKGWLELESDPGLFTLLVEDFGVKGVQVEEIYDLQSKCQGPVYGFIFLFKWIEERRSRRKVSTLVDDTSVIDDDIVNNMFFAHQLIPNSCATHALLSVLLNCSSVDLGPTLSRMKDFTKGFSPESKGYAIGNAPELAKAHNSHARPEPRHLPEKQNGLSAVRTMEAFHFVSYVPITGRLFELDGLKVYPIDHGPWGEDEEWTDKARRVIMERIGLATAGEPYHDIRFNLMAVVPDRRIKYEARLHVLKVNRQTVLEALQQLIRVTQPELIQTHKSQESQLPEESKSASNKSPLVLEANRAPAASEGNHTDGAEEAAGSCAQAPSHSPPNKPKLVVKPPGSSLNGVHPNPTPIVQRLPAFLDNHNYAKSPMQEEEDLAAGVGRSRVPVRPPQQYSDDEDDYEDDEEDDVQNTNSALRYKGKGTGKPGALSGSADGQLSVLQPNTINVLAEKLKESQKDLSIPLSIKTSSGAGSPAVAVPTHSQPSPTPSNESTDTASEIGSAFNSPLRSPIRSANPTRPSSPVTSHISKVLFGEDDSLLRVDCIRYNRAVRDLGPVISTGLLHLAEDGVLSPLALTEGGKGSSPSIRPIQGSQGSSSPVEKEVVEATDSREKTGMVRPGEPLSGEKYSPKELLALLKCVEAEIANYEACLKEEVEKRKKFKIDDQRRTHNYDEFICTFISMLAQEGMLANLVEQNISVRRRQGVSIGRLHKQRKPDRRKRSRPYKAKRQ
Method in brief: as §1

[4] = molecular target: EIF3F (UniProt O00303)
Chain of EIF3F (O00303 whole entry): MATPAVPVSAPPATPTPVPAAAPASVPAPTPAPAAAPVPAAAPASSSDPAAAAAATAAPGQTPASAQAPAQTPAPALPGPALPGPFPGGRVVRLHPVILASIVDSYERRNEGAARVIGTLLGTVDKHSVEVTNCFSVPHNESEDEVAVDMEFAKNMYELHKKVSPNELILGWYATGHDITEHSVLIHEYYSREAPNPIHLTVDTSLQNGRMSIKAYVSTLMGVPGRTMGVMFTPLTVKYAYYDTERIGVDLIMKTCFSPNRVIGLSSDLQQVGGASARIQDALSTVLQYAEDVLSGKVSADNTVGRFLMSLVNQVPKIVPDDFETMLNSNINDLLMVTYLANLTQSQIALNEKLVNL
Method in brief: as §1

[5] = molecular target: EIF3H (UniProt O15372)
Chain of EIF3H (O15372 whole entry): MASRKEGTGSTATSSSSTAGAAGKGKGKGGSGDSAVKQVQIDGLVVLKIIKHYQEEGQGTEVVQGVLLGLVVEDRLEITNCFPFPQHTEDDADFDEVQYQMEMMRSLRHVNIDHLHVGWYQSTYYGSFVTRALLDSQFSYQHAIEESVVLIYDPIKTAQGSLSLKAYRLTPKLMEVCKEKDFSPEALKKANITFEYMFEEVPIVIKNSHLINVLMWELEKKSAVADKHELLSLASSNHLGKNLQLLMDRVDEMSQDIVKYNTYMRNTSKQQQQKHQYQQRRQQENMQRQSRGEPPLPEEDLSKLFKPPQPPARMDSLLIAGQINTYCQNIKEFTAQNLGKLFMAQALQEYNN
Method in brief: as §1

[6] = molecular target: T3, FAM105A (UniProt Q9NUU6)
T3 sequence (whole entry): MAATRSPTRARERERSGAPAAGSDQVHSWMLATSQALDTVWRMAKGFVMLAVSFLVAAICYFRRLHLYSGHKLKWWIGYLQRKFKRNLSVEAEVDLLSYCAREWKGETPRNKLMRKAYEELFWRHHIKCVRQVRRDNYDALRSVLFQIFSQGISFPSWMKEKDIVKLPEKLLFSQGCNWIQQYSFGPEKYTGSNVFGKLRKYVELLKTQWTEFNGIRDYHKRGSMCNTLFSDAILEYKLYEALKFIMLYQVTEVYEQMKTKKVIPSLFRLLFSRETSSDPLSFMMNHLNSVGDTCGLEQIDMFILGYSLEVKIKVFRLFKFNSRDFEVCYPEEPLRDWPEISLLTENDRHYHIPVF
Method in brief: as §1

[7] = molecular target: OTUB1 (UniProt Q96FW1)
Chain of OTUB1 (Q96FW1 whole entry): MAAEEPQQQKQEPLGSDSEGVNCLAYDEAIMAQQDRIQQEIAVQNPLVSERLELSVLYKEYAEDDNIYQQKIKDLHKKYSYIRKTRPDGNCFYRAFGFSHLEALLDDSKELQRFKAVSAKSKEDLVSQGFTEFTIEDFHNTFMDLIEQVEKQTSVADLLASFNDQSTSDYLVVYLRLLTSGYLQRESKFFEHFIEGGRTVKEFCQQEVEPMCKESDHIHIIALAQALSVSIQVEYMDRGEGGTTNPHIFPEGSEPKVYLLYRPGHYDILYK
Method in brief: as §1

[8] = molecular target: T4, OTUD4 (UniProt Q01804)
T4 sequence (whole entry): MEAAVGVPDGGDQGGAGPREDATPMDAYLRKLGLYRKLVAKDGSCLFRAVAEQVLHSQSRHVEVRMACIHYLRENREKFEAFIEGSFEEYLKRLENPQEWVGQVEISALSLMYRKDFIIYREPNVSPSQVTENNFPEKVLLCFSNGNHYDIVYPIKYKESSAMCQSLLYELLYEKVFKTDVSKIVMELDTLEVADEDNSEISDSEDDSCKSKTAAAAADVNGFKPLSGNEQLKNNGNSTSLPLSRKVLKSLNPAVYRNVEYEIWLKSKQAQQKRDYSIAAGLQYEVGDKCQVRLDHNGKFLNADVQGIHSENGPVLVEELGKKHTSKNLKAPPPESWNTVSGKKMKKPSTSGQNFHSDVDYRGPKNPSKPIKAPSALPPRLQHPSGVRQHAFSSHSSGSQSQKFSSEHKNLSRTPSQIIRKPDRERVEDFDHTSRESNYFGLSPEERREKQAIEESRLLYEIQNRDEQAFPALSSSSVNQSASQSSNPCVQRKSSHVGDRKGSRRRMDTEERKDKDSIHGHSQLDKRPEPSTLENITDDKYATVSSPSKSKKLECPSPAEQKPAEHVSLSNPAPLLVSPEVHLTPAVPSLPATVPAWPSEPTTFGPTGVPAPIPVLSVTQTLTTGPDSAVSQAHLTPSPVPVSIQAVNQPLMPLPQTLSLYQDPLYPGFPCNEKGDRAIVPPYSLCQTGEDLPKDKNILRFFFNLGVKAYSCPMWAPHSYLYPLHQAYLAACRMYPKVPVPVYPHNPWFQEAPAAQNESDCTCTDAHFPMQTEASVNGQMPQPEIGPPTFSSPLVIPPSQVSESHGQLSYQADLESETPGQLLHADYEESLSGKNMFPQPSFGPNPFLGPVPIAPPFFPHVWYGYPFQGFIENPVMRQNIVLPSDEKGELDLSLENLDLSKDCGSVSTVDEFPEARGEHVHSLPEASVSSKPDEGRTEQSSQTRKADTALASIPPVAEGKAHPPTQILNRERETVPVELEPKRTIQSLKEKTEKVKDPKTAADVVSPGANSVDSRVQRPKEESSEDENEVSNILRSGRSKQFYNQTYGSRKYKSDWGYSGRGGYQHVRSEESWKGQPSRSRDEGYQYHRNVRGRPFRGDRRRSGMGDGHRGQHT
Method in brief: as §1

[9] = molecular target: T5, OTUD5 (UniProt Q96G74)
T5 sequence (whole entry): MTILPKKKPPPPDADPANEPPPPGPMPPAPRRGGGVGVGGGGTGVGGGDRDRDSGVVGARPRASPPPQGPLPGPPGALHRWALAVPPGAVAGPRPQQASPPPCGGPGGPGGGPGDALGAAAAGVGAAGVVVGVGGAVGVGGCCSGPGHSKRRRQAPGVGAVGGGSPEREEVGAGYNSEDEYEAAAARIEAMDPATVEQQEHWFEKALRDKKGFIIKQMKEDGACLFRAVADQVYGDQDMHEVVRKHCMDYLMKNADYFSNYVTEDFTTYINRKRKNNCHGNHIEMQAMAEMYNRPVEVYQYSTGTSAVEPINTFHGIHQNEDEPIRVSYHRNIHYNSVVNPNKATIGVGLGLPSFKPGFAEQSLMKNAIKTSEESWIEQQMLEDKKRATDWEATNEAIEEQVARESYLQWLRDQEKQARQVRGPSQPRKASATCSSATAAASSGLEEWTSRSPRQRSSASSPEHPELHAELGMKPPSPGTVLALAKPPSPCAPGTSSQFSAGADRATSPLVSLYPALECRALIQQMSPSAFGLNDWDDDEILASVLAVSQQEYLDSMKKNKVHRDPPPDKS
Method in brief: as §1

Measured: log2 ratio of Biotin-Ahx-Ub-VS probe labelling

O=C(CCl)N1CCc2sccc2C1
inactive: [1] -0.104 | [2] -0.969 | [3] -0.988 | [4] -0.211 | [5] -0.00567 | [6] -0.348 | [7] -0.126 | [8] -0.819 | [9] -0.923
